From PubChem BioAssay (NCI)
This is part of a sample that, as a whole, favours compounds with a hit. Of some 83,000 tested, about 20% had one in any assay.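 Percent growth is the endpoint: 0 to 100 indicates growth inhibition (40 means 60% inhibition), 0 means no net growth, and negative values indicate cell death.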 Activity calls are given as the source filed them. The calls were made as follows: active = growth percent below 10; inactive = the rest.

What was measured:
Test in all cases: NCI-60 one-dose screen, 48 h (100 = growth as untreated, 0 = no growth, -100 = all killed)
Conditions in all cases: 10 µM unless noted
T-47D breast = tested on: T-47D breast
BT-549 breast = tested on: BT-549 breast
MDA-MB-435 melanoma = tested on: MDA-MB-435 melanoma
SW-620 colon = tested on: SW-620 colon
MCF7 breast = tested on: MCF7 breast
HCT-116 colon = tested on: HCT-116 colon
HCC-2998 colon = tested on: HCC-2998 colon
KM12 colon = tested on: KM12 colon

Measured: growth

Nc1nc(N)c2c(n1)NC(c1ccc(Cl)cc1)CC(c1ccc(Nc3nc(NCCO)nc(N4CCOCC4)n3)cc1)=N2 (centres undefined)
inactive: T-47D breast 74.8% | BT-549 breast 71% | MDA-MB-435 melanoma 81.7% | SW-620 colon 79.4% | MCF7 breast 41.9% | HCT-116 colon 57.3% | HCC-2998 colon 108% | KM12 colon 65.3%

Nc1ccccc1NC(=O)c1ccc(NC(=O)C/C=C/c2cccnc2)cn1
active: T-47D breast 8.26% | BT-549 breast 3.27% | MCF7 breast 5.84% | HCT-116 colon 4.69% | HCC-2998 colon 9.51%
inactive: MDA-MB-435 melanoma 19% | SW-620 colon 14.5% | KM12 colon 26.2%

Cc1nn(-c2ccccc2)c2ncnc(N/N=C/c3ccccc3O)c12
inactive: T-47D breast 15.6% | BT-549 breast 25.6% | MDA-MB-435 melanoma 16.3% | SW-620 colon 26.2% | HCT-116 colon 20.9% | HCC-2998 colon 52% | KM12 colon 16.7%
active: MCF7 breast 9.62%

COc1cccc(C(=O)Nc2cccc(C#Cc3cccc4[nH]nc(N)c34)c2)c1
active: MDA-MB-435 melanoma 1.93%
inactive: T-47D breast 38% | BT-549 breast 121% | SW-620 colon 34% | MCF7 breast 30.7% | HCT-116 colon 33.1% | HCC-2998 colon 45.9% | KM12 colon 12.6%

Nc1ccccc1NC(=O)c1ccc(NC(=O)C/C=C/c2cccnc2)cc1
inactive: T-47D breast 12.2% | BT-549 breast 25.1% | MDA-MB-435 melanoma 26.3% | SW-620 colon 15.7% | MCF7 breast 17.4% | KM12 colon 33.2%
active: HCT-116 colon -29.3% | HCC-2998 colon 9.69%

COc1cc(C2N=C(NNc3ccccc3)NC(C)=C2C(C)=O)ccc1O (centres undefined)
inactive: T-47D breast 83.9% | BT-549 breast 123% | MDA-MB-435 melanoma 92.5% | SW-620 colon 82.1% | MCF7 breast 88.7% | HCT-116 colon 95.1% | HCC-2998 colon 98.9% | KM12 colon 95.6%

CC[C@H](CO)Nc1ccc2ncc(C#Cc3cncc(C(=O)Nc4ccc(CN5CCN(C)CC5)c(C(F)(F)F)c4)c3)n2n1
active: T-47D breast -69.5% | BT-549 breast -97.4% | MDA-MB-435 melanoma -91.4% | SW-620 colon -50.8% | MCF7 breast -73.1% | HCT-116 colon -94.3% | HCC-2998 colon -59.4% | KM12 colon -61.9%

COc1cc(OC)c(S(N)(=O)=O)cc1C(=O)/C=C/c1ccc(Cl)cc1
inactive: T-47D breast 26.1% | MDA-MB-435 melanoma 16.7%
active: BT-549 breast 1.01% | SW-620 colon -39.9% | MCF7 breast 5.69% | HCT-116 colon 7.77% | HCC-2998 colon 1.39% | KM12 colon 1.9%

CN1CCN(Cc2ccc(NC(=O)c3cncc(C#Cc4cnc5ccc(OCC(C)(C)O)nn45)c3)cc2C(F)(F)F)CC1
active: T-47D breast -17.6% | BT-549 breast -20.1% | MDA-MB-435 melanoma -86.8% | SW-620 colon -16.1% | MCF7 breast -66.3% | HCT-116 colon -51% | HCC-2998 colon -34.3% | KM12 colon 1.72%

NC(N)=Nc1ccc(Oc2cccc(NC(N)=Nc3ccc(Cl)c(C(F)(F)F)c3)c2)cc1
inactive: T-47D breast 57.9% | BT-549 breast 43.8% | MDA-MB-435 melanoma 62.9% | SW-620 colon 57% | MCF7 breast 42% | HCT-116 colon 44.9% | HCC-2998 colon 66.2% | KM12 colon 26.2%

COc1cccc(/C=C(/C)c2ccc3cccc(OC)c3[o+]2)c1O
inactive: T-47D breast 100% | BT-549 breast 85.1% | MDA-MB-435 melanoma 104% | SW-620 colon 106% | MCF7 breast 90.9% | HCT-116 colon 102% | HCC-2998 colon 120% | KM12 colon 99.1%

CC1=N[C@@H]2CN(C(=O)OC(C)(C)C)C[C@@H]2n2c1cc1ccccc1c2=O
inactive: T-47D breast 98.8% | BT-549 breast 144% | MDA-MB-435 melanoma 108% | SW-620 colon 107% | MCF7 breast 95.6% | HCT-116 colon 103% | HCC-2998 colon 107% | KM12 colon 97.5%

COc1ccc([C@H]2c3[nH]c4ccccc4c3C[C@H]3C(=O)N(C4CCN(Cc5c(Cl)cccc5Cl)CC4)CC(=O)N23)c(OC)c1
inactive: T-47D breast 83.6% | BT-549 breast 119% | MDA-MB-435 melanoma 102% | SW-620 colon 95.4% | MCF7 breast 84.3% | HCT-116 colon 92.6% | HCC-2998 colon 113% | KM12 colon 96.8%

COc1ccc2[nH]cc(-c3csc4nc(-c5ccccc5)cn34)c2c1
active: MDA-MB-435 melanoma -47.7% | HCT-116 colon 4.36% | HCC-2998 colon 6.03%
inactive: T-47D breast 30.7% | BT-549 breast 45.8% | SW-620 colon 25.1% | MCF7 breast 11.5% | KM12 colon 11.6%

ClC(Cl)c1nc(-c2ccco2)n2nc(-c3ccccc3)cc2n1
active: SW-620 colon 8.35% | MCF7 breast 1.38% | HCT-116 colon 2.94% | HCC-2998 colon -53.5% | KM12 colon -27.4%
inactive: T-47D breast 32.8% | BT-549 breast 87.7% | MDA-MB-435 melanoma 24.9%

Cc1ccc(C(=O)NN2C(=O)/C(=C/C=C/c3ccco3)SC2=S)cc1
inactive: T-47D breast 95.4% | BT-549 breast 137% | MDA-MB-435 melanoma 90.7% | SW-620 colon 106% | MCF7 breast 82% | HCT-116 colon 98.2% | HCC-2998 colon 107% | KM12 colon 102%

COc1cc2nc(Cl)nc(Nc3cccc(C4=Nc5c(N)nc(N)nc5NC(c5ccc(Br)cc5)C4)c3)c2cc1OC (centres undefined)
inactive: T-47D breast 85.1% | BT-549 breast 87.8% | MDA-MB-435 melanoma 47.4% | SW-620 colon 46.5% | MCF7 breast 39.3% | HCC-2998 colon 41.5% | KM12 colon 24.3%
active: HCT-116 colon -10.5%

Cc1ccc(S(=O)(=O)N(CC[C@@H]2C[C@H]2c2cc3ccccc3o2)S(=O)(=O)c2ccc(C)cc2)cc1
inactive: T-47D breast 78.3% | BT-549 breast 98% | MDA-MB-435 melanoma 104% | SW-620 colon 95.2% | MCF7 breast 79.6% | HCT-116 colon 92.5% | HCC-2998 colon 100% | KM12 colon 103%

CC1(C)CC[C@]2(C(=O)O)CC[C@]3(C)C(=CC[C@@H]4[C@@]5(C)CC/C(=N\OCCC#N)C(C)(C)[C@@H]5CC[C@]43C)[C@@H]2C1
inactive: T-47D breast 104% | BT-549 breast 106% | MDA-MB-435 melanoma 101% | SW-620 colon 94.2% | MCF7 breast 95.5% | HCT-116 colon 96.4% | HCC-2998 colon 116% | KM12 colon 105%

COc1ccccc1-n1cc(C#N)c(N)c1C(=O)c1ccc(Br)cc1
active: MDA-MB-435 melanoma 3.09%
inactive: T-47D breast 60% | BT-549 breast 88.9% | SW-620 colon 38.7% | MCF7 breast 33.5% | HCT-116 colon 58.8% | HCC-2998 colon 71% | KM12 colon 39.3%

O=C1C(c2ccccc2)=C(N2CCc3ccccc32)OC1(Cl)Cl
inactive: T-47D breast 10.1% | BT-549 breast 75.1% | MDA-MB-435 melanoma 85.9% | MCF7 breast 26.2% | HCC-2998 colon 88% | KM12 colon 87.9%
active: SW-620 colon -28.8% | HCT-116 colon 2.36%

Cc1c(Cl)cccc1S(=O)(=O)Nc1ccc2c(c1)C(=O)N(C1CCC(=O)NC1=O)C2=O (centres undefined)
inactive: T-47D breast 44% | BT-549 breast 63.9% | MDA-MB-435 melanoma 96.2% | SW-620 colon 44.8% | MCF7 breast 88.2% | HCT-116 colon 107% | HCC-2998 colon 67.9% | KM12 colon 92.2%

COc1cc(OC)c(S(N)(=O)=O)cc1C(C)=O
inactive: T-47D breast 98.3% | BT-549 breast 115% | MDA-MB-435 melanoma 107% | SW-620 colon 113% | MCF7 breast 89.8% | HCT-116 colon 114% | HCC-2998 colon 106% | KM12 colon 104%

CNC(=O)c1c(NC(=O)c2cccc(C(F)(F)F)c2F)sc2c1CCC(=O)C2
active: MCF7 breast 6.33% | HCT-116 colon 5.58% | KM12 colon 3%
inactive: T-47D breast 13.8% | BT-549 breast 21.3% | MDA-MB-435 melanoma 11.9% | SW-620 colon 14.2% | HCC-2998 colon 25.2%

C=CCn1c(-c2nc3ccc(C(=C(C#N)C#N)c4ccccc4)cc3[nH]2)cc2cc(Br)ccc21
active: MCF7 breast 0.939%
inactive: T-47D breast 43% | BT-549 breast 71.3% | MDA-MB-435 melanoma 75.2% | SW-620 colon 61.2% | HCT-116 colon 27.4% | HCC-2998 colon 61.2% | KM12 colon 34.1%

COc1ccc(-c2nn(-c3ccc(S(C)(=O)=O)cc3)cc2/C=N/O)cc1
inactive: T-47D breast 106% | BT-549 breast 112% | MDA-MB-435 melanoma 109% | SW-620 colon 104% | MCF7 breast 106% | HCT-116 colon 107% | HCC-2998 colon 115% | KM12 colon 104%

O=C(CSc1nc2ccccc2c(=O)n1-c1ccccc1)Nc1ccc(-c2nc3ccc([N+](=O)[O-])cc3[nH]2)cc1
inactive: T-47D breast 89.1% | BT-549 breast 80% | MDA-MB-435 melanoma 80.1% | SW-620 colon 43.7% | MCF7 breast 40.6% | HCT-116 colon 67.4% | HCC-2998 colon 100% | KM12 colon 91.7%

Nc1cc(F)ccc1NC(=O)c1ccc(NC(=O)C/C=C/c2cccnc2)cc1
inactive: T-47D breast 22.7% | BT-549 breast 26.1% | MDA-MB-435 melanoma 28% | SW-620 colon 17.6% | MCF7 breast 33% | HCC-2998 colon 52.8% | KM12 colon 41.5%
active: HCT-116 colon 9.59%
